Measurements: PubChem BioAssay (NCI)
The panel holds about 83,000 compounds, 20% with a hit somewhere; the sample as a whole holds those more often.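 Percent growth is the endpoint: 0 to 100 indicates growth inhibition (40 means 60% inhibition), 0 means no net growth, and negative values indicate cell death.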 Values without a mark were called inactive. Calls of active or inactive are those of the source. The calls were made as follows: active = growth percent below 10; inactive = the rest.

Legend:
Experiment in all cases: NCI-60 one-dose screen, 48 h (100 = growth as untreated, 0 = no growth, -100 = all killed)
Settings in all cases: 10 µM unless noted
T-47D breast = system: T-47D breast
BT-549 breast = system: BT-549 breast
MDA-MB-435 melanoma = system: MDA-MB-435 melanoma
SW-620 colon = system: SW-620 colon
MCF7 breast = system: MCF7 breast
HCT-116 colon = system: HCT-116 colon
HCC-2998 colon = system: HCC-2998 colon
KM12 colon = system: KM12 colon

SMILES | growth (T-47D breast) | growth (BT-549 breast) | growth (MDA-MB-435 melanoma) | growth (SW-620 colon) | growth (MCF7 breast) | growth (HCT-116 colon) | growth (HCC-2998 colon) | growth (KM12 colon)
Cn1c2c(Cl)c(Cl)ccc2c2cc(N)[nH]c(=O)c21 | 79.7% | 64.2% | 107% | 77.8% | 72.4% | 83.1% | 85% | 94.2%
CC1(C)[C@H](O)CC[C@]2(C)[C@@H]1CC[C@@]13C[C@@H](CC[C@H]12)[C@@](O)(CO)C3 | 105% | 90.3% | 107% | 108% | 99.3% | -70.1% (active) | 105% | 116%
OC1(c2ccc(Cl)c(C(F)(F)F)c2)CCN(CCCC(c2ccc(F)cc2)c2ccc(F)cc2)CC1 | -62.1% (active) | -92.8% (active) | -91.6% (active) | -100% (active) | -90.3% (active) | -92.3% (active) | -97.2% (active) | -99.2% (active)
O=C1NC(=S)NC(=O)C1=Cc1cn(Cc2ccccn2)c2ccccc12 | 89.8% | 66.8% | 21.3% | 48.3% | 34.6% | 2.36% (active) | 54.2% | 57.2%
O=C(N=Nc1c(O)[nH]c2ccc(F)cc12)c1cc2ccccc2[nH]1 | 88.2% | 90.2% | 99.6% | 105% | 90.1% | 93.5% | 100% | 102%
Cn1/c(=N/NC(N)=S)ccc2ccccc21 | 52.9% | 100% | 99.8% | 84.5% | 37.4% | 7.01% (active) | 112% | 103%
BrC(Br)(Br)c1cnc2ccccc2n1 | -49.3% (active) | 74.4% | 36.5% | -65% (active) | 25.8% | -40.3% (active) | 43.8% | 42.7%
Cc1ccc2[nH]c(=O)cc(-n3nncc3COc3ccc(C=O)cc3)c2c1 | 97.5% | 90.8% | 103% | 99.4% | 95.6% | 108% | 109% | 106%
CS(=O)(=O)OCCN(CCOS(C)(=O)=O)c1ccc(/C=N/Nc2ccc([N+](=O)[O-])cc2[N+](=O)[O-])cc1 | 76% | 99.3% | 94.1% | 73.4% | 66.5% | 83.9% | 80.2% | 99.6%
O=C(Nc1nc(-c2ccccc2Cl)cs1)c1cc(-c2ccccc2)nc2ccc(Cl)cc12 | 74.1% | 11.8% | 8.05% (active) | 29.4% | 25.8% | 4.98% (active) | 95.5% | 84.2%
CN1CCN(CCCNc2nccc(-c3c(-c4ccc(F)c(O)c4)nc4sccn34)n2)S1(=O)=O | 90.1% | 128% | 40.8% | 112% | 85% | 75.9% | 108% | 94.3%
COc1ccc(C(=O)c2cc3c(N)c(C(=O)Nc4cccc5ccccc45)sc3nc2C)cc1 | 32.6% | 45.1% | -6.84% (active) | 21.9% | 19.4% | 6.55% (active) | 20.8% | 12.3%
O=C1CCCCCCCCC(O)C(O)CCCC(c2cccs2)O1 (configuration not stated) | 71.8% | 122% | 99.3% | 103% | 95.9% | 89.8% | 118% | 100%
O=S(=O)(O)c1cc(O)c2c(N=Nc3ccc(Nc4ccccc4)c4c(S(=O)(=O)O)cccc34)cc(S(=O)(=O)O)cc2c1 | 100% | 100% | 115% | 103% | 105% | 105% | 102% | 101%
CCCCCN1C=C/C(=C\C(=O)N(C)c2ccc(Br)cc2)c2ccccc21 | 84.3% | 108% | 101% | 94.4% | 91% | 80.7% | 102% | 103%
COc1ccccc1Nc1cc(O)c2c(=O)cc(-c3ccccc3)oc2c1 | 31.4% | 40.9% | -24.3% (active) | 20.8% | 17.3% | 14.1% | 71.9% | 36.2%
O=c1[nH]nc(-c2ccc(Cl)cc2)cc1Cc1cccc([N+](=O)[O-])c1 | 85.2% | 133% | 112% | 101% | 84.8% | 100% | 130% | 93.3%
C=Cc1cc[n+](CCCCCCCCCCCC)cc1 | 131% | 116% | 104% | 100% | 106% | 97.6% | 110% | 104%
CC(C)C1C2=C(NCCN1C(=O)Cc1ccccc1)C(C)(C)N(Cc1ccccc1)C2=O (configuration not stated) | 91.8% | 99.7% | 99.2% | 92.5% | 95.3% | 91.7% | 101% | 107%
CCOc1cc(CNc2ccc(N3CCOCC3)c(C(=O)O)c2)ccc1OC | 103% | 108% | 104% | 98.5% | 82.2% | 119% | 99.9% | 100%
Clc1cc(Cl)cc(N2N=C(c3cccc(Nc4ccncc4)c3)CC2c2ccc(Br)cc2)c1 (configuration not stated) | 81.1% | 112% | -14.7% (active) | -72.1% (active) | -46.4% (active) | 108% | -39.9% (active) | -34.3% (active)
COc1ccc(/C=C\c2nc3ccccc3s2)cc1OP(=O)(O)O | 41.4% | 44.3% | -70.4% (active) | 23.2% | 21.7% | 25.9% | 66.9% | 31.4%
Cc1cc2nc(-c3ccccc3)c(-c3ccccc3)nc2cc1C | 86.5% | 97.5% | 93% | 99% | 88.9% | 91.4% | 104% | 104%
C[C@@H]1CN(Cc2ccc(/C=C/c3n[nH]c4ccc5nc(-c6cn[nH]c6C(F)(F)F)c6c(c5c34)CCCC6)cc2)C[C@H](C)O1 | 49.8% | 39.6% | 46.7% | -16.6% (active) | 12.4% | 4.51% (active) | 27.6% | 19.8%
O=C1/C(=C\c2cn(Cc3ccccc3)c3ccc(Br)cc23)c2ccccc2N1c1c(Cl)cccc1Cl | 94.5% | 106% | 105% | 108% | 96.7% | 94.7% | 106% | 104%
Clc1ccc(C2CC(c3cccc(Nc4ccncc4)c3)=NN2c2ccc(Cl)cc2)cc1 (configuration not stated) | 52.2% | -80.2% (active) | -79% (active) | -67.6% (active) | -41.1% (active) | -73.2% (active) | -74% (active) | -77.3% (active)
COc1ccc(NC(=O)c2sc3nc(C)c(C(O)c4ccc(OC)cc4)cc3c2N)cc1 (configuration not stated) | 56.8% | 28.8% | -2.11% (active) | 33.8% | 13.7% | 15.3% | 20.4% | 20.7%
O=C1c2cccnc2C(=O)c2nc3cc(N4CCN(C5CC5)CC4)ccc3nc21 | 22.5% | -93.7% (active) | -87.4% (active) | -37.8% (active) | -56.1% (active) | 0.851% (active) | -80.8% (active) | 9.27% (active)
Fc1ccc(C2CC(c3cccc(Nc4ccncc4)c3)=NN2c2ccccc2)cc1 (configuration not stated) | 71% | 87.7% | -54.8% (active) | -65.4% (active) | 8.89% (active) | 61.9% | 3.99% (active) | 8.85% (active)
